hgDAF12 agonist – agonists of H. glycines DAF-12 nuclear receptor; HEK293 GAL4-hgDAF12 UAS-luciferase reporter, agonist luminescence; normalized to butyrate control; activation, % at 6.8 µM; 1.8% of 370,000 active; AID 687014;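 active means activation above a cutoff set at the mean of all screened compounds plus 3 SD, cut at about 10% in these data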
ssDAF-12 act – S. stercoralis DAF-12 activation, primary screen. HEK293 ssDAF-12/GRIP1 lit1-tk-luc reporter, luminescence; % of 3 µM dafachronic acid response. AID 652126. activation, % at 6.8 µM. 1% of 370,000 active;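 active means activation above the mean over all tested compounds plus 3 SD, cut at about 0.9% in these data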
hcDAF12 agonist – activators of H. contortus DAF-12 nuclear receptor; HEK293 hcDAF-12 lit1-tk-luc reporter, luminescence; 0% DMSO, 100% Δ7-dafachronic acid; activation, % at 6.8 µM; 1.4% of 370,000 active; AID 652067;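 active means activation above the mean of all tested compounds plus 3 SD, cut at about 5.5% in these data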
DAX1 inh-1 – blocks DAX1 repression of SF-1 activated StAR promoter | HEK293T StAR-luciferase reporter, SF-1/DAX-1 repression relief | inhibition, % at 6.8 µM | 1.1% of 370,000 active;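 active means inhibition above the mean over all tested compounds plus 3 SD, cut at about 3.6% in these data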;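 further: higher inhibition means more luminescence from relief of DAX-1 repression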
FXN GAA850 act – activators of GAA850 frataxin (FXN) promoter | AID 540364 | 0.56% of 360,000 active | HEK293 lucGAA850 FXN promoter luciferase reporter, 24 h; percent of 10 µM SAHA response | activation, % at 6 µM;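 active means activation above the average of all compounds screened plus 3 SD, cutoff fixed separately per campaign, cut at about 7.5% in these data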
DAX1 inh-2 – inhibitors of human orphan nuclear receptor DAX1 (NR0B1). 0.99% of 340,000 active. inhibition, % at 6.75 µM. P51843. HEK293 Gal4-DAX1 luciferase reporter, luminescence;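 active means inhibition above the mean over all tested compounds plus 3 SD, cut at about 4.2% in these data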;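 further: inhibition shows as a rise in luminescence from relieved DAX1 repression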
hgDAF12 conf – hgDAF-12 agonism, confirmation assay; shares compounds with hgDAF12 agonist; HEK293 GAL4-hgDAF12 luciferase reporter, agonist mode; percent of butyrate response; activation, % at 6.8 µM; 80% of 3,300 active; AID 743050;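 active means mean activation over triplicate wells above the hit cutoff derived from the earlier primary screen, cut at about 11% in these data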
LXR ag 2 – activates human LXR-beta, counter-screen for DAF-12 agonists. AID 743051. activation, % at 6.8 µM. HEK293 Gal4-LXR luciferase reporter, 24 h. shares compounds with hgDAF12 agonist. 3,300 tested, under 10 active;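 active means mean activation of the triplicate above a set limit carried over from the primary screen, none filed active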
Target sequence (P55055 whole entry, looked up, the tested form may be a part): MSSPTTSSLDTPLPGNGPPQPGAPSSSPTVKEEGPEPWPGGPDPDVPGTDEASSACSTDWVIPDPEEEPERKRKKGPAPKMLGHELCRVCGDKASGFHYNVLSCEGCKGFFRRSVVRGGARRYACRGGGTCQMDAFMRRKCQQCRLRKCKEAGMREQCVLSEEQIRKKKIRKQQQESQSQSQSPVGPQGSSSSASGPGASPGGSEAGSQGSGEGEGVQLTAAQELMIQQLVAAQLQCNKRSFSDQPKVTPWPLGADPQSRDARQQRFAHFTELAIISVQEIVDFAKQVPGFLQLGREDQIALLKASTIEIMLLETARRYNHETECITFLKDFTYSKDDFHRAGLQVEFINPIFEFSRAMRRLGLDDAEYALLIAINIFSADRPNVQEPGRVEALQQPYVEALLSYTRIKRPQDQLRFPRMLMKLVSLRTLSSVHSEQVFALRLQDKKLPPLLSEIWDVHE
Numbers stand for hits; i = inactive; nt = not tested or not shown. Most compounds without a hit are left out; they make up all but 4.5% or so of the library.

SMILES	hgDAF12 agonist	ssDAF-12 act	hcDAF12 agonist	DAX1 inh-1	FXN GAA850 act	DAX1 inh-2	hgDAF12 conf	LXR ag 2
Cc1ccc(Nc2ncnc3ccccc23)cc1	13.9	i	i	i	i	i	i	i
O=C(Nc1nsc(-c2ccccc2)n1)c1ccc(F)cc1	16.4	i	i	i	i	i	i	i
Cc1ccc(C(=O)OCC(=O)NCc2cccs2)c(C)c1	14.5	i	i	i	i	i	i	i
O=S(=O)(c1ccc(NC(=S)Nc2ccc3c(c2)OCO3)cc1)N1CCOCC1	i	i	i	i	i	i	nt	nt
CCCCCN1CCCCC(NC(=O)CSc2ccccc2)C1=O (configuration not stated)	i	i	i	i	nt	nt	nt	nt
Cc1ccc(NC(=O)[C@@H]2CC(=O)O[C@@H]2c2ccccc2)c(C)c1	i	i	i	i	nt	nt	nt	nt
CN(C)c1ccc(/C=C/C(=O)c2ccc(O)cc2)cc1	19.2	i	i	3.7	i	5.5	14.4	i
COc1cccc(-n2c(Cc3cc(=O)[nH]c(=O)[nH]3)nnc2SCC(=O)NC2CCCCC2)c1	i	i	i	i	i	i	nt	nt
COc1ccc(NC(=O)CSc2nnc(NC(=O)C3CCC3)s2)cc1	i	i	i	i	i	i	nt	nt
C[C@@H]1CCCCO[C@H](CN(C)Cc2ccncc2)[C@@H](C)CN([C@H](C)CO)C(=O)c2cc(N(C)C)ccc2O1	i	i	i	i	nt	nt	nt	nt
Cc1cccc(NC(=O)C2CCN(c3nnc(-n4cccc4)s3)CC2)c1C	i	i	i	i	nt	nt	nt	nt
O=C(Nc1ccc2oc(-c3ccccc3)nc2c1)c1ccco1	15.3	1.0	i	i	i	i	11.8	i
C#CCNC(=O)C[C@@H]1C(=O)N(CCc2ccc(Cl)cc2)C2=CCCCC[C@]21C(=O)OC	i	i	i	i	nt	nt	nt	nt
CC(C)N=Cc1c(O)[nH]c2ccccc12	i	i	i	i	i	i	nt	nt
CCNS(=O)(=O)c1ccc(OC)c(C)c1	i	i	i	i	i	i	nt	nt
O=C(Nc1nc2c(Br)cccc2s1)c1ccc2c(c1)OCCO2	14.7	i	i	nt	nt	nt	i	i
COc1ccc(Nc2nc(N)c3ccccc3n2)c(OC)c1	13.3	i	i	i	i	4.8	15.3	i
COc1ccc(CN2CN3Cc4cc(OC)ccc4C3CS2(=O)=O)cc1 (configuration not stated)	i	i	i	i	nt	nt	nt	nt
CC(=O)Oc1ccc(C(=O)[C@H]2[C@H]3C(=O)N(c4ccc(C)cc4)C(=O)[C@H]3[C@@H]3C=CC=NN32)cc1	16	i	5.9	i	i	i	i	i
Cc1nc2c(-c3ccc(F)cc3)cnn2c(N)c1-c1ccccc1	i	i	i	i	i	i	nt	nt
C#CCNC(=O)C[C@H]1C(=O)N(CCc2ccc(Cl)cc2)C2=CCCC[C@@]21C(=O)OCC	i	i	i	i	nt	nt	nt	nt
O=C(O)CN1C(=O)/C(=C/c2ccccc2Cl)Oc2ccccc21	i	i	i	i	i	i	nt	nt
CN(C(=O)Nc1ccccc1)C1CCCCC1	i	i	i	i	i	i	nt	nt
O=C(CN1CCN(C(=O)c2cc(C3CC3)nn2-c2ccccc2)CC1)Nc1ccc(F)cc1	14.8	i	i	i	i	i	i	i
O=C(OCC#CCSc1nnc(-c2cccc3ccccc23)o1)C1CCC1	i	i	i	nt	nt	nt	nt	nt
SMILES	hgDAF12 agonist	ssDAF-12 act	hcDAF12 agonist	DAX1 inh-1	FXN GAA850 act	DAX1 inh-2	hgDAF12 conf	LXR ag 2
CCC(NC(=O)C1CCCN(c2ncccn2)C1)c1ccccc1 (configuration not stated)	i	i	i	i	nt	nt	nt	nt
Cc1ccc(C)c(-c2cc(C(=O)NC3CC3)c3ccccc3n2)c1	i	i	i	i	i	i	nt	nt
O=C(NC(=S)Nc1ccc2c(c1)OCCO2)c1cccc(Br)c1	14.3	i	i	i	i	i	18.9	i
C[C@H]1[C@H](NC(=O)c2ccc(Cl)cc2)CC[C@@]23CCCN2C(=O)CCC[C@@H]13	i	i	i	nt	nt	nt	nt	nt
Cc1cc(C)cc(Nc2ccc(C(=O)O)cc2N)c1	i	i	i	i	i	i	nt	nt
c1ccc(OCCSc2nnnn2-c2ccccc2)cc1	16	i	i	i	i	i	19	i
c1c2c(cc3sc(N4CCOCC4)nc13)OCO2	15.6	i	6.0	i	i	i	13.4	i
O=C(Nc1cccnc1)c1ccc(Oc2ccccc2)cc1	14.4	i	i	i	i	i	14.9	i
Clc1ccc(-c2cc(-c3nnc4sc(Cc5cccs5)nn34)[nH]n2)cc1	i	i	i	i	nt	nt	nt	nt
O=C(NC1=NCCS1)c1ccc(Br)s1	14	i	6.0	3.8	i	i	13	i
COc1ccc(NC(=O)c2ccccc2NC(=O)C2CCCCC2C(=O)O)cc1 (configuration not stated)	14	i	i	i	i	i	i	i
CCN(CC)CCCN1C(=O)C(=O)/C(=C(/O)c2ccc(OC)cc2)C1c1ccco1 (configuration not stated)	14	i	i	i	i	i	i	i
O=C(c1cc(-c2ccc(Br)cc2)on1)N1CCCC1	19	i	i	i	i	i	15	i
CCCC1CCC2(CCCN2CCOC(=O)Nc2ccccc2C)CC1 (configuration not stated)	i	i	i	nt	nt	nt	nt	nt
NC(=O)C1CCN(c2nc(-c3ccc4c(c3)OCCCO4)cs2)CC1	16.9	i	i	nt	nt	nt	18.1	i
COc1ccc(NC(=O)Nc2nc3c(s2)CCCC3)cc1	19	i	i	i	i	i	16	i
COC(=O)[C@]12C[C@H](CC(=O)NCCCCc3ccccc3)C(=O)N(Cc3ccccc3)C1=C[C@H](C(C)C)O[C@@H]2C1CC1	i	i	i	i	nt	nt	nt	nt
[O-]/[N+](=C\C=C\c1ccccc1)c1ccccc1	14.4	i	i	i	i	i	13.7	i
COc1cccc(N2CCN(C(=O)c3ccc4nc(N5CCCCC5)sc4c3)CC2)c1	21.2	i	i	i	i	5.5	i	i
CCC[C@H]1[C@@H](NC(=O)NCC)CC[C@@]23CCCN2C(=O)CCC[C@@H]13	i	i	i	nt	nt	nt	nt	nt
COc1ccccc1C(=O)COC(=O)c1ccc(N(C)C)cc1	15.8	i	i	i	i	4.5	12.8	i
CC(C)COCc1ccc(O)c2ncccc12	i	i	i	i	i	i	nt	nt
NNC(=O)CN1C(c2cccc(Cl)c2)=Nc2ccc(Br)cc2C1c1ccccc1 (configuration not stated)	i	i	i	i	i	i	nt	nt
